Compound activity: PubChem BioAssay, National Center for Advancing Translational Sciences (NCATS)
RORgamma inh: qHTS for inhibitors of ROR gamma transcriptional activity; 310,000 tested, 5.4% active; Potency, µM (doses to about 53.6 µM), without a hit: top-dose activity change, negative = inhibition, actives largely listed as inhibitors; Drosophila S2 Gal4-RORgamma UAS-luciferase reporter, 20 h; Nuclear receptor ROR-gamma (Mus musculus), P51450; note: potency is the fitted concentration of half-maximal effect; % is set by controls: 0 for no effect and ±100 for the full control effect; nearly all actives have a fitted effect of over 60% in size
Target sequence (P51450 whole entry, looked up, the tested form may be a part): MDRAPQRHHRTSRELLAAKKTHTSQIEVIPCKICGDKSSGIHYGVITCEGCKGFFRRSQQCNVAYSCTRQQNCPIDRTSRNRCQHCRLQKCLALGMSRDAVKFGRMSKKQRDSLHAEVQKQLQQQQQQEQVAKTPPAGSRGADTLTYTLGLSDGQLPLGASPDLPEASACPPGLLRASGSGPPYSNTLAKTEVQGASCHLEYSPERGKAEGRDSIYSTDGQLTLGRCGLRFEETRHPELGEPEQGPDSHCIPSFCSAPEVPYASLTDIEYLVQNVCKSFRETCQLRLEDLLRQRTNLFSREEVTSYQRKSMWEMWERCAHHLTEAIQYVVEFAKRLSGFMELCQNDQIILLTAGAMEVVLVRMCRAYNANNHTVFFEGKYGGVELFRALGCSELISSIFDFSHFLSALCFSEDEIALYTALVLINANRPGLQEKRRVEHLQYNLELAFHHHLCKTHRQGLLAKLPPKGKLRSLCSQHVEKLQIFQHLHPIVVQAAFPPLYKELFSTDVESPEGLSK
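Drosophila Schneider cells stably carrying a metallothionein-driven Gal4 DBD–ROR gamma fusion and a UAS-Photinus luciferase reporter were exposed to compound for 1 hr, then induced with copper sulfate (700 uM final) for 20 hr at ambient temperature before luminescence reading.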
CtBP-E1A blk: qHTS Assay for Inhibitors of the CtBP/E1A Interaction. CtBP / adenovirus E1A interaction (AlphaScreen). AlphaScreen GST-E1A/His-CtBP binding, 1536-well; hits give low values. activity change, % (concentration not given with the values). 340,000 tested, 0.49% active. AID 651724, 2012; in the data active = activity change below about -65%; inconclusive = mostly about -30% to -63%; note: % is set by controls: 0 for no effect and ±100 for the full control effect
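AlphaScreen with 125 nM GST-E1A and 125 nM His-CtBP (5X stocks) in Tris pH 8.0, 300 mM NaCl, BSA, Tween 20, TCEP. Compounds preincubated 2 h at 37 deg C, then glutathione donor/nickel acceptor beads added for 1 h at 37 deg C in dark.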
CBFb RUNX1 block: qHTS Assay for Compounds Blocking the Interaction Between CBF-beta and RUNX1 for the Treatment of Acute Myeloid Leukemia; Runt-related transcription factor 1 (Homo sapiens) + Core-binding factor subunit beta …; AlphaScreen CBFb-His/RUNX1-biotin binding, biochemical; Potency, µM (top dose mostly 59.8 µM), without a hit: at the top dose activity, negative = inhibition, usual class: inhibitors; 230,000 tested, under 10 active; note: % of control where 0% means no effect
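Inhibition was taken as any reduction in AlphaScreen signal from the CBF-beta–RUNX1 pair (His and biotin tags, 30 nM each), measured after compound (15 min) and bead (90 min) incubations at room temperature.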
Six1-Eya2 blk: qHTS Assay for Inhibitors of the Six1/Eya2 Interaction. Homeobox protein SIX1 (Homo sapiens) + Protein phosphatase EYA2 (Homo sapiens), …. AlphaScreen GST-Six1/His-Eya2 binding, biochemical; hits give low values. activity change, % (test concentration not listed). 360,000 tested, 0.56% active. AID 651725, 2012; in the data active = activity change below about -65%; inconclusive = mostly about -30% to -63%; note: % is set by controls: 0 for no effect and ±100 for the full control effect
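Homogeneous AlphaScreen proximity assay pairing GST-Six1 with His-tagged Eya2 (added as 5X mix: 250 nM and 500 nM) in 50 mM Tris pH 8.0, 300 mM NaCl, 1 mM TCEP. Glutathione donor and nickel acceptor beads; 1 h, 37 °C, dark.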
Gal4-VP16 FLuc: VP16 counterscreen qHTS for inhibitors of ROR gamma transcriptional activity | Potency, µM (doses to about 53.6 µM), without a hit: top-dose activity, negative = inhibition, most hits filed as inhibitors | AID 2546, 2010 | 310,000 tested, 3.5% active | Drosophila S2 Gal4-VP16 UAS-luciferase, luminescence, 20 h;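 note: Gal4-VP16 expression switched on by copper sulfate through the metallothionein promoter; potency is the fitted concentration of half-maximal effect; % is set by controls: 0 for no effect and ±100 for the full control effect; nearly all actives have a fitted effect of over 50% in size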
MBNL1-CUG inh: qHTS Assay for Inhibitors of MBNL1-poly(CUG) RNA binding; 280,000 tested, 0.036% active; Muscleblind-like protein 1 (Homo sapiens), Q9NR56; Potency, µM (titrated, usually from 57.5 µM), inactives show at the highest dose activity change, negative = inhibition, most hits filed as inhibitors; AID 2675, 2010; TR-FRET MBNL1-His/biotin-(CUG)12 binding, 665/545 ratio; active = well fitted inhibition curve with a large enough effect in the signal ratio, with a control signal flat, not every such curve was filed as active; inconclusive = small, poorly fitted or top-dose-only effect, or effect the other way, or a change in a side signal; inactive = no such curve, though single readings can be large or run the other way; the % refers to the signal ratio; note: potency is the fitted concentration of half-maximal effect; % is set by controls: 0 for no effect and ±100 for the full control effect
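His-tagged MBNL1 binding to biotinylated (CUG)12 RNA was measured by TR-FRET using terbium anti-His antibody (0.055 ng/ul final) and streptavidin-XL665 (5 nM final). Compounds were titrated 92 nM to 58 uM; 60 min at room temperature.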
Active calls of the source: *; u = inconclusive; x = no result shown; [ ] = another dose, or the depositor's remark. A selection: hits, their analogues and other compounds. The true share with any hit is near 5.5%. Unless noted, calls come from the whole dose curve; as a rule, active = well fitted curve in the direction sought with a large enough effect; inconclusive = small, poorly fitted or top-dose-only effect, or another doubt; inactive = no such curve, though single readings can be large; an effect the other way counts as inactive or inconclusive.

SMILES	RORgamma inh	CtBP-E1A blk	CBFb RUNX1 block	Six1-Eya2 blk	Gal4-VP16 FLuc	MBNL1-CUG inh
N#C/C(=C\c1cccc([N+](=O)[O-])c1)C(=O)NCc1ccc(Cl)cc1	u	2	-8%	-5	18µM*	25%
COC(=O)c1sccc1NC(=S)NCc1ccc(Cl)cc1	0.79µM*	2	2%	-6	1.3µM*	-1%
O=C(N/N=C/c1cccs1)c1cc(-c2ccc(Cl)s2)[nH]n1	10µM*	0	x	-2	7.9µM*	0%
Cc1cc(C)cc(-n2c(C)cc(/C=N/NC(=O)CSc3ncccn3)c2C)c1	u	-20	-6%	-12	-14%	-9%
CC(=O)Nc1ccc(NC(=O)COC(=O)/C(=C/c2ccccc2)n2nnnc2C)cc1	16µM*	24	x	14	u	1%
O/N=C/c1ccc2ccccc2n1	-30%	-1	22%	5	-5%	5%
CCn1c(-c2ccc3[nH]c(C)c(C)c3c2)n[nH]c1=S	11µM*	9	-1%	-7	13µM*	-5%
CCOC(=O)c1ccc(N2N=C(C)/C(=C/C=C/c3ccco3)C2=O)cc1	42%	5	u	-1	-11%	1%
CCCCN(CCCC)S(=O)(=O)c1ccc(C(=O)Nc2nnc(CSC)o2)cc1	0.32µM*	-1	0%	-2	0.89µM*	2%
Cn1c(=O)c2c(nc(N/N=C/c3cccs3)n2C)n(C)c1=O	28%	-27	3%	-21	18%	x
CN1CCN(c2ncnc3c2ncn3[C@H]2CN(Cc3cccs3)C[C@@H](CO)O2)CC1	x	2	x	0	x	x
CCOc1ccc(N(CC(=O)Nc2cccc(OC)c2)S(=O)(=O)c2c(C)noc2C)cc1	u	2	11%	0	u	-3%
CC1CCCCC1NC(=O)/C(C#N)=C/c1ccccc1F (configuration not stated)	11µM*	1	9%	-3	11µM*	9%
O=C(N/N=C\c1ccccn1)c1ccccc1O	2µM*	u	u	u	4.5µM*	20%
Cc1ccc2oc(-c3ccc(NC(=O)CC(C)C)cc3)nc2c1	0.28µM*	-2	4%	2	1.1µM*	-4%
COc1ccc(S(=O)(=O)N2c3ccc(Cl)cc3[C@](O)(c3ccccc3Cl)[C@@H]2C(=O)N2CCC[C@H]2C(N)=O)cc1OC	20%	x	5%	x	u	x
C[C@H](NC(=O)c1nc[nH]c1C(=O)NC(c1ccccc1)c1ccccc1)C(=O)OC(C)(C)C	2.5µM*	-7	-12%	-12	4.5µM*	2%
CCCn1c(=N)n(CC(=O)c2ccc([N+](=O)[O-])cc2)c2ccccc21	1.6µM*	17	-2%	29	-8%	u
Cc1ccccc1C(=O)Nc1ccccc1C(=O)N/N=C\c1ccco1	10µM*	-2	4%	-2	u	4%
O=C(N/N=C/C=C/c1ccccc1)c1ccccn1	-36%	-12	-20%	-23	-17%	u
O=C(O)C1CC(C2CCCCN2)CN2CCCCC12 (configuration not stated)	-2%	x	x	x	-13%	x
CCc1ccccc1NC(=S)NCC1CCN(c2ccc(OC)cc2)C1 (configuration not stated)	2.5µM*	x	u	0	10µM*	0%
Oc1ccc(N=Nc2ccc3ccccc3c2)cc1	6.3µM*	-23	x	-30	u	u
Cc1cc(/C=N/NC(N)=S)c(C)n1-c1ccc(Cl)cc1	0.45µM*	-18	0%	-13	1.1µM*	-7%
O=C(Nc1ncc(Cc2ccc(SC(F)F)cc2)s1)c1ccccc1	13µM*	-14	8%	1	20µM*	-5%
SMILES	RORgamma inh	CtBP-E1A blk	CBFb RUNX1 block	Six1-Eya2 blk	Gal4-VP16 FLuc	MBNL1-CUG inh
Cc1nnc(SCC(=O)NCC(=O)Nc2ccc(F)c(F)c2F)n1N	x	2	x	8	x	x
Cc1n[nH]c(C)c1CCCCOc1ccccc1	16µM*	-2	0%	-5	u	4%
COc1cccc(C(=O)Nc2ccccc2N2CCCC2)c1	8%	-4	0%	1	0%	9%
CCOc1ccc(N(CC(=O)Nc2cccc(Cl)c2)S(=O)(=O)c2c(C)noc2C)cc1	16µM*	-15	2%	7	13µM*	-7%
Cc1cc(NCc2ccccc2)n2ncc(-c3ccccc3)c2n1	-27%	46	x	20	-4%	5%
CC(=O)N1c2ccc(S(=O)(=O)N3CCC(C(=O)Nc4cccc(Cl)c4)CC3)cc2CC1C (configuration not stated)	-31%	x	x	29	11µM*	-5%
CC(NC(=O)c1ccc(F)cc1)c1nc2ccccc2n1Cc1ccccc1F (configuration not stated)	18µM*	0	3%	-2	-4%	0%
Cc1ccc(NC(=S)NC(=O)CC2CC(C)(C)OC2=O)cc1 (configuration not stated)	u	x	2%	0	-6%	7%
O=C(c1ccco1)N1CCN(C2CN(CCc3ccccc3)S(=O)(=O)C2)CC1 (configuration not stated)	x	3	x	0	x	x
Cc1ccccc1C(=O)Nc1nnc(CC(=O)N/N=C/c2ccco2)s1	-1%	-18	-8%	-9	-1%	6%
Cc1cc(S(=O)(=O)NCc2ccccc2)ccc1OCC(=O)NCc1ccccn1	14%	0	x	-22	-19%	6%
C=CCNc1nc2c(c(=O)n(C)c(=O)n2C)n1Cc1ccc(F)cc1	u	0	4%	-1	7.1µM*	-4%
O=C(NCc1cccnc1)/C(=C\c1ccc(-c2ccc(Cl)c(Cl)c2)o1)S(=O)(=O)c1ccccc1	8.9µM*	43	-4%	4	5.6µM*	-8%
CC(=O)c1cccc(N=Cc2c(O)ccc3ccccc23)c1	-25%	3	x	-10	2%	1%
Cc1ccc(C(=O)c2c(NC(=O)CSc3nnc(N)s3)sc3c2CCCC3)cc1	21%	u	-5%	-27	-14%	x
COc1ccc(CCNS(=O)(=O)CCNC(=O)c2ccc3c(c2)OCO3)cc1OC	x	0	x	-1	x	x
NC(=O)CC(NC(=O)c1ccccc1)c1ccc(N2CCN(c3ccccc3)CC2)c([N+](=O)[O-])c1 (configuration not stated)	u	-4	x	-10	u	15%
O=C(Nc1ccccc1O)C(c1ccccc1)c1ccccc1	u	3	x	5	16µM*	-5%
Cc1ccc(CC(=O)OCC(=O)c2ccc[nH]2)cc1C	x	-12	x	-3	x	x
Fc1ccc(C2=NNC(=NCc3ccccc3)SC2)cc1F	14µM*	-14	-18%	-13	-26%	6%
Cc1ccc(C)c(-n2c(-c3ccc4c(c3)OCO4)n[nH]c2=S)c1	7%	-4	-1%	-1	0%	17%
O=C(Oc1ccc(Br)cc1C(=S)N1CCOCC1)c1ccc([N+](=O)[O-])cc1[N+](=O)[O-]	-18%	u	x	-94*	-25%	u
